Most compounds without a hit are left out; they make up all but 2.2% or so of the library.
EWS-Fli block = inhibitors of EWS/Fli oncoprotein transcriptional activity; AID 651661; inhibition, % at 12.6 µM; 350,000 compounds, 0.67% hits; A673 NR0B1-luciferase reporter, viability-normalised;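 active = mean inhibition of at least 50% after viability correction, with every replicate also passing that limit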;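 also: firefly luciferase signal divided by Alamar Blue viability fluorescence both relative to DMSO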
EBV LMP1 NFkB = reduces LMP1-driven NF-kappaB luciferase signal | LMP1-induced NF-kappaB luciferase reporter cells, luminescence | 350,000 compounds, 0.69% hits | inhibition, % at 12.5 µM; in the data active = inhibition above about 41%;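 also: 0% = neutral control wells and 100% = reference inhibitor control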
PAX8 reporter = lowers PAX8-driven luciferase in RMG-I cells; RMG-I TPO-luciferase reporter, SteadyGlo, 24 h; 360,000 compounds, 1.2% hits; inhibition, % at 12.6 µM; AID 652154;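 active = mean replicate inhibition at least 60% with every replicate also reaching 60%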;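 also: luciferase light reporting Pax8 driven TPO promoter activity; plate controls were median of neutral control wells for no effect and mitoxantrone controls for full effect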
TRPM1 prom inh = MITF TRPM1 promoter inhibition in SK-MEL-5 cells; SK-MEL-5 TRPM1 promoter luciferase, 24 h; AID 488899; 330,000 compounds, 0.83% hits; inhibition, % at 12.5 µM;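 active = mean inhibition across replicates of 60% or more, whatever share of single replicates reaches that level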
Shn3 inh set2 = Schnurri-3 reporter inhibition in Clone20 osteoblasts. Clone20 osteoblast Shn3 3'UTR firefly luciferase, 24 h. inhibition, % at 12.5 µM. 360,000 compounds, 0.52% hits;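 active = mean inhibition of at least 75% with every replicate also reaching 75%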;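 also: 0% = median of neutral control wells and 100% = pilot-screen positive control compound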
LGR2 inh = blocks bursicon-induced cAMP signaling via Drosophila LGR2; HEK293 LGR2, CRE-luciferase, bursicon-stimulated, 4 h; inhibition, % at 9.99 µM; 380,000 compounds, 0.35% hits;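 active = drop in luminescence signal, shown as inhibition above about 50% in the replicate tests, limit read from the data, passing the limit was not always enough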;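 also: agonist challenge used bursicon conditioned medium at about half maximal strength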
The depositor's hits bear a star.

COc1cc(-c2cnc3c(NC=O)cc(-c4ccccc4Cl)cn23)cc(OC)c1OC was read as EWS-Fli block 45.4, PAX8 reporter 75.9*, Shn3 inh set2 7.3 and LGR2 inh -10.2.
Screening CCN(CC)S(=O)(=O)c1cc(OC)ccc1N=Nc1ccc(O)c2ncccc12 returned EWS-Fli block 27.9, EBV LMP1 NFkB -1.2, PAX8 reporter 96.3*, TRPM1 prom inh 70.6*, Shn3 inh set2 90.5* and LGR2 inh 20.4.
Screening C[C@@H]1CCCCO[C@@H](CN(C)CC2CCCCC2)[C@@H](C)CN([C@@H](C)CO)C(=O)c2cc(NC(=O)Nc3cccc4ccccc34)ccc2O1 returned EWS-Fli block 77.0*, PAX8 reporter -4.0 and LGR2 inh 7.2.
O=C(NCC1CCCCC1)[C@H]1[C@H](CO)[C@H]2Cn3c(ccc(-c4ccccc4)c3=O)[C@@H]1N2 was read as EWS-Fli block 3.2, PAX8 reporter -15.7 and LGR2 inh -8.0.
For CCn1c2ccccc2c2cc(/C=C(/C#N)C(N)=S)ccc21 the results were EWS-Fli block 18.2, EBV LMP1 NFkB 85.3*, PAX8 reporter 10.0, TRPM1 prom inh -1.2, Shn3 inh set2 -10.0 and LGR2 inh 30.8.
Cc1ccc2nc(NC(=O)C3CCN(c4ncnc5sc(C)c(C)c45)CC3)sc2c1 was read as EBV LMP1 NFkB 15.6, TRPM1 prom inh 29.4 and Shn3 inh set2 10.2.
`OC(c1ccccc1)(c1nc(-c2cccc(C(F)(F)F)c2)cs1)C(F)(F)F` (configuration not stated) gave EWS-Fli block 19.9, PAX8 reporter -4.3, Shn3 inh set2 -5.0 and LGR2 inh -9.8.
CC(=O)NC(c1cccc([N+](=O)[O-])c1)c1ccc2cccnc2c1O (configuration not stated) was read as EWS-Fli block 36.2, EBV LMP1 NFkB 62.2*, PAX8 reporter 59.2, TRPM1 prom inh 43.5, Shn3 inh set2 91.4* and LGR2 inh 45.4.
Screening Cc1ccc(-c2cc(C(=O)N3CCOCC3)no2)cc1 returned EWS-Fli block 54.1*, EBV LMP1 NFkB 39.0, PAX8 reporter 9.3, TRPM1 prom inh 28.1, Shn3 inh set2 9.0 and LGR2 inh 62.7*.
`COc1cc(/C=N/NC(N)=S)ccc1OCc1ccc(C)cc1` gave EWS-Fli block -28.0, EBV LMP1 NFkB -10.5, PAX8 reporter 75.2*, TRPM1 prom inh -7.8, Shn3 inh set2 19.2 and LGR2 inh -21.4.
`C[C@@H](O)C#Cc1cnc2c(c1)C(=O)N([C@@H](C)CO)C[C@H](C)[C@@H](CN(C)Cc1ccccn1)O2` gave EWS-Fli block 1.8 and LGR2 inh 8.6.
`C[C@H]1CCC/C=C/[C@@H]2C[C@H](O)C[C@H]2[C@H](O)[C@H](S(=O)c2ccc(O)cc2)CC(=O)O1` (some centres not stated) gave EWS-Fli block 65.7*, EBV LMP1 NFkB -60.3, PAX8 reporter 110.9*, TRPM1 prom inh 83.0* and Shn3 inh set2 86.9*.
N#C/C(=C\c1ccc2c(c1)OCCO2)C(=O)NC1CCCCC1 was read as EWS-Fli block -84.8, EBV LMP1 NFkB 9.3, PAX8 reporter 100.1*, TRPM1 prom inh -7.4, Shn3 inh set2 -26.7 and LGR2 inh -30.5.
For Cc1ccc(-c2ccc([C@H]3[C@H](CO)N4CCCCN(S(=O)(=O)c5cccc(C)c5)C[C@@H]34)cc2)cc1 the results were EWS-Fli block -7.7 and PAX8 reporter 87.2*.
`O=C(COc1ccccc1)N/N=C/c1ccc([N+](=O)[O-])o1` gave EWS-Fli block 23.7, EBV LMP1 NFkB -6.1, PAX8 reporter 13.5, TRPM1 prom inh 68.0*, Shn3 inh set2 -5.5 and LGR2 inh -4.9.
`O=C(C[C@@H]1CC[C@@H]2[C@H](COC[C@@H](O)CN2CCC(F)(F)F)O1)N1CCC(Cc2ccccc2)CC1` gave EWS-Fli block 13.3, PAX8 reporter 19.0 and LGR2 inh 24.4.
For COc1ccc(-c2ccc3n(c2=O)C[C@@H]2[C@@H](CO)[C@H](C(=O)NC4CCC4)N(S(C)(=O)=O)[C@H]32)cc1 the results were EWS-Fli block -4.6 and LGR2 inh -3.7.

Source: PubChem (Broad Institute)
